Our source for the binding signal values is publication PMC7862700, “An all-to-all approach to the identification of sequence-specific readers for epigenetic DNA modifications on cytosine”.

What all share (experiment): DAPPL (digital affinity profiling via proximity ligation, sequencing); 10 mM Tris-HCl pH 7.5, 50 mM NaCl, 1 mM DTT, 4% glycerol, room temperature, 30 min; GST-TFs on glutathione beads, 16-mer random dsDNA library, 0.1% formaldehyde crosslink after washing; high values mean tight binding
The target of assay [1] is T1, FEV (Homo sapiens, UniProt Q99581 1-238).
T1 sequence: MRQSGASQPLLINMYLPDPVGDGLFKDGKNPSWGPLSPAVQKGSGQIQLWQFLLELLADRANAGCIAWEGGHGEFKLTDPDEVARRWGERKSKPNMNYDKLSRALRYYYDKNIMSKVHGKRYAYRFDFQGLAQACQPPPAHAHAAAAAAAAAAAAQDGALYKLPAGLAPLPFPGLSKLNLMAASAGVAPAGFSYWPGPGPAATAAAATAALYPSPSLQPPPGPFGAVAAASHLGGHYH
Conditions: protein: recombinant; tags: N-terminal GST; dsDNA, one strand shown. An outline of the steps: (§1)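 In yeast, human transcription factors were expressed with a GST fusion, then pulled down on glutathione beads and given DNA barcodes. Pooled with a tag-only sample, they were exposed to 200 nmole of a 16-mer random double-stranded DNA library (Tris/NaCl/DTT/glycerol buffer, room temperature, 30 min), washed, crosslinked with 0.1% formaldehyde, proximity-ligated using BsaI/T4 ligase for 1 h at 37 °C, PCR-amplified and read on an Illumina NextSeq500. Each hexamer's frequency of reads for a factor, divided by the matching frequency for the tag-only sample, gives the binding signal.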

In assay [2] the target is ETV5 (Homo sapiens, UniProt P41161 1-510). Conditions: protein: recombinant; tags: N-terminal GST; dsDNA, one strand shown. An outline of the steps: as §1
Chain of ETV5 (P41161 whole entry): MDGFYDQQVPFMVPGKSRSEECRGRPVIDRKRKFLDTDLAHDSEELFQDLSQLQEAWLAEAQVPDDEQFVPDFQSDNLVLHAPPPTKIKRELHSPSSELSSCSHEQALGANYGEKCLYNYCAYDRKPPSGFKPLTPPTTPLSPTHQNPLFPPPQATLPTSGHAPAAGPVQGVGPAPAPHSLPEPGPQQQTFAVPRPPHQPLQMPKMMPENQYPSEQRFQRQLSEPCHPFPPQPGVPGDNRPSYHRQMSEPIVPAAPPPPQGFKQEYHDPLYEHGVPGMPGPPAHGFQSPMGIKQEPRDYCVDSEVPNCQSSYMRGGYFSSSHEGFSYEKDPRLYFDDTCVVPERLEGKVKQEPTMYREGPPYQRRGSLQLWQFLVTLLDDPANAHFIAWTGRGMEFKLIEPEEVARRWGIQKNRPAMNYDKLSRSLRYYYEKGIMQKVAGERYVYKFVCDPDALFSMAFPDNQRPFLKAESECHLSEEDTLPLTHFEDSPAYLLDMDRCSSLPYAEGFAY
In assay [3] the target is HSF1 (Homo sapiens, UniProt Q00613 1-529). Conditions: protein: recombinant; tags: N-terminal GST; chain copies: 3; dsDNA, one strand shown. An outline of the steps: as §1
Chain of HSF1 (Q00613 whole entry): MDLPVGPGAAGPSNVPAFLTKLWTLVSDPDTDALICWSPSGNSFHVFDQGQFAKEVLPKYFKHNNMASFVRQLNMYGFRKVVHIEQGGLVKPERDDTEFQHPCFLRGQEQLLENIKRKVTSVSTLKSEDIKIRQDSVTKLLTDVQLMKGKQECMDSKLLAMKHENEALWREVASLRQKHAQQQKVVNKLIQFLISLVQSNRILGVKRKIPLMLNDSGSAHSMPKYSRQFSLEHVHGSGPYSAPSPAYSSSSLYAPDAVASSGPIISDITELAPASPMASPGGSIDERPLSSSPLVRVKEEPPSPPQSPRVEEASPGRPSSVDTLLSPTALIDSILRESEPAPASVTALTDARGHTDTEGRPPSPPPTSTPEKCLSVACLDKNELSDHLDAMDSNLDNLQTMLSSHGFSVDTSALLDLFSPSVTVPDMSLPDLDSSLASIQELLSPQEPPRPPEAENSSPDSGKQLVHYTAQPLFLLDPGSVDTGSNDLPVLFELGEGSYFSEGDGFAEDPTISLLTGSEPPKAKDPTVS
For assay [4], the target named is T2, SPIC (Homo sapiens, UniProt Q8N5J4 1-248).
T2 sequence: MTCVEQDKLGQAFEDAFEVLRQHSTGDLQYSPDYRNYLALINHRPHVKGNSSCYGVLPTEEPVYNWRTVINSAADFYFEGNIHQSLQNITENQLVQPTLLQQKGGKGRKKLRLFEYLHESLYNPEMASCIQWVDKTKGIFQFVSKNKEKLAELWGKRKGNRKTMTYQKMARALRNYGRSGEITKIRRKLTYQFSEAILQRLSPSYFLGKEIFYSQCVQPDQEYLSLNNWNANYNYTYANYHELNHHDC
Conditions: protein: recombinant; tags: N-terminal GST; dsDNA, one strand shown. The procedure, abridged: as §1

For assay [5], the target named is ELF4 (Homo sapiens, UniProt Q99607 1-663). As to conditions: protein: recombinant; tags: N-terminal GST; dsDNA, one strand shown. An outline of the steps:
as §1

Assay [6] addresses T3, ELK4 (Homo sapiens, UniProt P28324-2 1-405).
T3 sequence: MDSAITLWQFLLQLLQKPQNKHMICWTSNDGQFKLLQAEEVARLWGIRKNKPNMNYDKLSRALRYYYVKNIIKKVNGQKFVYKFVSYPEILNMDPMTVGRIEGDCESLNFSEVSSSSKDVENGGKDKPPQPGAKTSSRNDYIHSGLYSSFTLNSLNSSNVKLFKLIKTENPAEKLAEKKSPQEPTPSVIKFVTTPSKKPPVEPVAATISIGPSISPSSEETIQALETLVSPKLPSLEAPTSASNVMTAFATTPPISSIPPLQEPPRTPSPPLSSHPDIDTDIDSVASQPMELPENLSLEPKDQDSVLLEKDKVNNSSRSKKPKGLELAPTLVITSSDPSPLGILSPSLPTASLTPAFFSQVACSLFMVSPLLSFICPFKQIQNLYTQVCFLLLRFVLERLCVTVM
As to conditions: protein: recombinant; tags: N-terminal GST; dsDNA, one strand shown. An outline of the steps: as §1

The target in assay [7] is T4, ETV2 (Homo sapiens, UniProt O00321 1-342).
T4 sequence: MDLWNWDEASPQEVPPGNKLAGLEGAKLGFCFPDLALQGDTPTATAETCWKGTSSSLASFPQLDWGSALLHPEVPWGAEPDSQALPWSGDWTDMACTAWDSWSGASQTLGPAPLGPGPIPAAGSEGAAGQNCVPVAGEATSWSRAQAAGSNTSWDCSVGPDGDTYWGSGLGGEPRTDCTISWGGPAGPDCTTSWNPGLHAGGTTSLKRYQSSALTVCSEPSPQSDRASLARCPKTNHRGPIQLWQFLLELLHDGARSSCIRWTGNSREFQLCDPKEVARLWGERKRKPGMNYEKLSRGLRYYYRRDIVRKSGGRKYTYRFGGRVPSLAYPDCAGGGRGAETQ
Conditions: protein: recombinant; tags: N-terminal GST; dsDNA, one strand shown. An outline of the steps:
as §1

The target of assay [8] is T5, ELF3 (Homo sapiens, UniProt P78545 1-371).
T5 sequence: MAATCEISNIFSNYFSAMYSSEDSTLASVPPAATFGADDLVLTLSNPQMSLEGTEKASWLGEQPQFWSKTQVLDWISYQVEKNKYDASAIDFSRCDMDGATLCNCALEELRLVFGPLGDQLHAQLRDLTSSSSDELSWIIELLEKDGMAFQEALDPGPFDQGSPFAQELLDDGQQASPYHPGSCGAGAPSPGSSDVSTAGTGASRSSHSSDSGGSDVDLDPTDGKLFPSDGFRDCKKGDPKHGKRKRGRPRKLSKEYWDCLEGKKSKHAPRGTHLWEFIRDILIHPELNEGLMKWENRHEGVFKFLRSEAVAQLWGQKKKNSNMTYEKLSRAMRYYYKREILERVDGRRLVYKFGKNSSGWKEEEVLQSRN
As to conditions: protein: recombinant; tags: N-terminal GST; dsDNA, one strand shown. The procedure, abridged:
as §1

Assay [9] deals with CRX (Homo sapiens, UniProt O43186 1-299). As to conditions: protein: recombinant; tags: N-terminal GST; dsDNA, one strand shown. The procedure, abridged:
as §1

Assay [10] deals with ETV1 (Homo sapiens, UniProt P50549 1-477). Conditions: protein: recombinant; tags: N-terminal GST; dsDNA, one strand shown. An outline of the steps:
as §1

Assay [11] addresses T6, ERF (Homo sapiens, UniProt P50548 1-548).
T6 sequence: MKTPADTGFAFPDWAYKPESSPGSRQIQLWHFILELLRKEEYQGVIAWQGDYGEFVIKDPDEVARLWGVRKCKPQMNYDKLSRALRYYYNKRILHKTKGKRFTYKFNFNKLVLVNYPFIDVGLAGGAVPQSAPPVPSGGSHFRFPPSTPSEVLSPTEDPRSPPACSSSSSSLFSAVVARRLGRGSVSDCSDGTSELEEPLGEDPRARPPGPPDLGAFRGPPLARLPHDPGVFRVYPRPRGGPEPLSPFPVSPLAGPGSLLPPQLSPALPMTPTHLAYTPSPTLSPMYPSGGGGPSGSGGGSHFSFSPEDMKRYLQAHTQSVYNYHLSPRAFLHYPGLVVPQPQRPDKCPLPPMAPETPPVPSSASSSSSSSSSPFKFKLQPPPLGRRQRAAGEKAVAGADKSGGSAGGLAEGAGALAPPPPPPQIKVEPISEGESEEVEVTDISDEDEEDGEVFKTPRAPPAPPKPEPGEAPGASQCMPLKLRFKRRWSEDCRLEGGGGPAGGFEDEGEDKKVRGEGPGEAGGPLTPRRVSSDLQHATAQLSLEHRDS
Conditions: protein: recombinant; tags: N-terminal GST; dsDNA, one strand shown. The procedure, abridged: as §1

Assay [12] has as its target T7, ETV3L (Homo sapiens, UniProt Q6ZN32 1-361).
T7 sequence: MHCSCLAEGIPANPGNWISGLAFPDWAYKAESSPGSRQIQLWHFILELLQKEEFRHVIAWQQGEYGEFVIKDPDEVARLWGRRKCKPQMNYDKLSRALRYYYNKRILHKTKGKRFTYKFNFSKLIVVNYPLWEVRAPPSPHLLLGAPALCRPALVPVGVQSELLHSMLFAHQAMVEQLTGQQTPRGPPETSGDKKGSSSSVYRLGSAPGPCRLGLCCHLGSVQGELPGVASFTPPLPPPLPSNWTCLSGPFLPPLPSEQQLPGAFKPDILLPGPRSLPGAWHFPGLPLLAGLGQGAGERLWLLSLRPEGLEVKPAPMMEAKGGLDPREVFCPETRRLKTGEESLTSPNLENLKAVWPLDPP
As to conditions: protein: recombinant; tags: N-terminal GST; dsDNA, one strand shown. The procedure, abridged: as §1

For assay [13], the target named is T8, ETS2 (Homo sapiens, UniProt P15036 1-469).
T8 sequence: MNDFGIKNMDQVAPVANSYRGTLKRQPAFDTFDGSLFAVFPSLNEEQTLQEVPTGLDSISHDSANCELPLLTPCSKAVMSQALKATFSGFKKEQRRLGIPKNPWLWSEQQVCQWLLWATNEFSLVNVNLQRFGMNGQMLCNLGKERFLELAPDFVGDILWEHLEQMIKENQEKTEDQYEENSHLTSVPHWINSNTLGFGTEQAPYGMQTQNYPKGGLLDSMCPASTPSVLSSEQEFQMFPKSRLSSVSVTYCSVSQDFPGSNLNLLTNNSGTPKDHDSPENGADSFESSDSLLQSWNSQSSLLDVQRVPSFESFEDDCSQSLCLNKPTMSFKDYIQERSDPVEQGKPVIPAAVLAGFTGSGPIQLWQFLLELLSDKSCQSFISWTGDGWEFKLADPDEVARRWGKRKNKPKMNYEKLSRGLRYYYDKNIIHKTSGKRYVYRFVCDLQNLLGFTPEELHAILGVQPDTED
Conditions: protein: recombinant; tags: N-terminal GST; dsDNA, one strand shown. The procedure, abridged: as §1

The target of assay [14] is T9, SPDEF (Homo sapiens, UniProt O95238 1-335).
T9 sequence: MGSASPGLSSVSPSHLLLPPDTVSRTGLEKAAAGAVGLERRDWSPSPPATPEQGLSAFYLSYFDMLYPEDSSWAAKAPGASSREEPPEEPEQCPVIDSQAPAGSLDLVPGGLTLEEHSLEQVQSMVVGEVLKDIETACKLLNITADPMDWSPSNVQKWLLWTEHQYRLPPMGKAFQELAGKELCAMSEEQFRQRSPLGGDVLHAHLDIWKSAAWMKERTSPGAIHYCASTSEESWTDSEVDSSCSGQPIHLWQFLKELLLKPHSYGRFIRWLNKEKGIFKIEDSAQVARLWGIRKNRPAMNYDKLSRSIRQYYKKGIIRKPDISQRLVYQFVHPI
Conditions: protein: recombinant; tags: N-terminal GST; dsDNA, one strand shown. An outline of the steps:
as §1

In assay [15] the target is T10, ETV7 (Homo sapiens, UniProt Q9Y603 1-341).
T10 sequence: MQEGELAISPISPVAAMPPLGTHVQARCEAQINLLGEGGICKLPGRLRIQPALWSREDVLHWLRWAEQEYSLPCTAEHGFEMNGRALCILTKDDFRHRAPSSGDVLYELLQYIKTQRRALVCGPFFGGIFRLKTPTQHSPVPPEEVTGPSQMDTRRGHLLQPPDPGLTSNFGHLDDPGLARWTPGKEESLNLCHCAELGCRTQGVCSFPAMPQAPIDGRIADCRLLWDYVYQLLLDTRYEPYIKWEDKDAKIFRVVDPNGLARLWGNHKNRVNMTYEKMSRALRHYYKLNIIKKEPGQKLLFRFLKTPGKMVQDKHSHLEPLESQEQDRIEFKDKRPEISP
As to conditions: protein: recombinant; tags: N-terminal GST; dsDNA, one strand shown. An outline of the steps: as §1

Assay [16] concerns the target T11, ELF5 (Homo sapiens, UniProt Q9UKW6-2 1-255).
T11 sequence: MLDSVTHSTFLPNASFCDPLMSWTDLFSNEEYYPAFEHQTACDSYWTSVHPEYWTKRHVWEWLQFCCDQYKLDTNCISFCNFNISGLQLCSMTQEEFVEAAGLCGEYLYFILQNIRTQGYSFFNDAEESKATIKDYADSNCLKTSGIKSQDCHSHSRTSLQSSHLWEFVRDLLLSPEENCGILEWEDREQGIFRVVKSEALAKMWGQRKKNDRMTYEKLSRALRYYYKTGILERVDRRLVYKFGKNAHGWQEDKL
As to conditions: protein: recombinant; tags: N-terminal GST; dsDNA, one strand shown. The procedure, abridged: as §1

For assay [17], the target named is T12, ETV3 (Homo sapiens, UniProt P41162-2 1-143).
T12 sequence: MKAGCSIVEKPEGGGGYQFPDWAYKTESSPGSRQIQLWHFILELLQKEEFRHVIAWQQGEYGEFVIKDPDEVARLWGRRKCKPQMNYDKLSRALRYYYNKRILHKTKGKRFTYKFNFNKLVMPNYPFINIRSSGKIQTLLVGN
As to conditions: protein: recombinant; tags: N-terminal GST; dsDNA, one strand shown. The procedure, abridged:
as §1

Assay [18] addresses ETV6 (Homo sapiens, UniProt P41212 1-452). As to conditions: protein: recombinant; tags: N-terminal GST; dsDNA, one strand shown. An outline of the steps:
as §1

Chain of ETV1 (P50549 whole entry): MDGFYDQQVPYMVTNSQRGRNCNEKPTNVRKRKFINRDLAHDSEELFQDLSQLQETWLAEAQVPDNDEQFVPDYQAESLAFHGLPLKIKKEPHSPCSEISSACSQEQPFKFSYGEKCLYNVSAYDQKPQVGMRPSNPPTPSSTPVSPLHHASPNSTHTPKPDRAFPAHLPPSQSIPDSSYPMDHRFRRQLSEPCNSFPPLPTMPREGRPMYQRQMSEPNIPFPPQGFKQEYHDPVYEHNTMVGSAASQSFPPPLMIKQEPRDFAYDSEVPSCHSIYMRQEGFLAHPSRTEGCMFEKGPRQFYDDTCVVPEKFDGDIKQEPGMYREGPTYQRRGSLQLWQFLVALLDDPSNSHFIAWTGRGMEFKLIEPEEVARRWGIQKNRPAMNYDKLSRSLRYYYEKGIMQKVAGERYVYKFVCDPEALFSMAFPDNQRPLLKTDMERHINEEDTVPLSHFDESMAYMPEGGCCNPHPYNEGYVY
Chain of ELF4 (Q99607 whole entry): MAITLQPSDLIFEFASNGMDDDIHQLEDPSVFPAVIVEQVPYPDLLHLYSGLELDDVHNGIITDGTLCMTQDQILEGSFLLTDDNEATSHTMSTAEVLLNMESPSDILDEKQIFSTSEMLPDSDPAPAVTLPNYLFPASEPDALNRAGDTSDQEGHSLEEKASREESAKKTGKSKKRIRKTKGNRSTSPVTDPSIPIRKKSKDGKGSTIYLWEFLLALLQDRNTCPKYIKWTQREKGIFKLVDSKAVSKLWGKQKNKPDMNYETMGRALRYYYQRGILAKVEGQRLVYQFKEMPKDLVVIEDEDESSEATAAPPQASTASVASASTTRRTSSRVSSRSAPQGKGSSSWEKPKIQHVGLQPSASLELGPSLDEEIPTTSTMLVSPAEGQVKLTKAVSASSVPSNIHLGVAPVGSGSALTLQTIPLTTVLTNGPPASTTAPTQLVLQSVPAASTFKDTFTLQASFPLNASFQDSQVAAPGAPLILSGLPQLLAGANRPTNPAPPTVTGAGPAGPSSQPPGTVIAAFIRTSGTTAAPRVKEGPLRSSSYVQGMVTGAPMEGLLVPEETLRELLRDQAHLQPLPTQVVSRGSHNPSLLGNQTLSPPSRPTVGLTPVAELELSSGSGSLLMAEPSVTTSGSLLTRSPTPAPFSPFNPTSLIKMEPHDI
Chain of CRX (O43186 whole entry): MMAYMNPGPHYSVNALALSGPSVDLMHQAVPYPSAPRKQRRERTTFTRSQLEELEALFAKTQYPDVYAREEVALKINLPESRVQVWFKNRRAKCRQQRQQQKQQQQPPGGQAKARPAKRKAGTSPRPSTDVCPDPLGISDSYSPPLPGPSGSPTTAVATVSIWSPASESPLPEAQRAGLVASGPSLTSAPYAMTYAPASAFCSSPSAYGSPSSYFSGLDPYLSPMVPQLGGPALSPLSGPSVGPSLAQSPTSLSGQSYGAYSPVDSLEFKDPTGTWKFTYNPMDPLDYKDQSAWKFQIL
Chain of ETV6 (P41212 whole entry): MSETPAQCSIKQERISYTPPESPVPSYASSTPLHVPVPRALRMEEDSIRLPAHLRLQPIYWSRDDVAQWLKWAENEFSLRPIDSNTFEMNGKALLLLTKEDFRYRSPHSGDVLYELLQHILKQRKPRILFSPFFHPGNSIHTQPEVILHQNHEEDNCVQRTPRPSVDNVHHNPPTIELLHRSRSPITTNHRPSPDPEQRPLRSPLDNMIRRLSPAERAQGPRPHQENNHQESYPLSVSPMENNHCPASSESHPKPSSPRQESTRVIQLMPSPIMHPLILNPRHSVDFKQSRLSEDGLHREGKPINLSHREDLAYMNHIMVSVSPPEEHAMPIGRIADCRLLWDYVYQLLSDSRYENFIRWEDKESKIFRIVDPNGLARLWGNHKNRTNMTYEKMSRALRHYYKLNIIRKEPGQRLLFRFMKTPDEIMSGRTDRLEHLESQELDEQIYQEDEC

Consider AATGTC, for which the binding signal in assay [1] is 1.19 fold enrichment (6-mer frequency, TF over GST control); in assay [2] it was 1.23 fold enrichment (6-mer frequency, TF over GST control); in assay [3], 1.14 fold enrichment (6-mer frequency, TF over GST control); in [4] it was 1.41 fold enrichment (6-mer frequency, TF over GST control); in [5] it was 1.21 fold enrichment (6-mer frequency, TF over GST control); in assay [6], 1.32 fold enrichment (6-mer frequency, TF over GST control). Also, the binding signal in assay [7] is 1.15 fold enrichment (6-mer frequency, TF over GST control); in assay [8], 1.36 fold enrichment (6-mer frequency, TF over GST control); in [9], 1.04 fold enrichment (6-mer frequency, TF over GST control); in [10], 1.14 fold enrichment (6-mer frequency, TF over GST control); in [11], 1.17 fold enrichment (6-mer frequency, TF over GST control); in assay [12] it was 1.22 fold enrichment (6-mer frequency, TF over GST control). Moreover, the binding signal in [13] is 1.27 fold enrichment (6-mer frequency, TF over GST control); in assay [14] it was 1.36 fold enrichment (6-mer frequency, TF over GST control); in assay [15], 1.23 fold enrichment (6-mer frequency, TF over GST control); in assay [16] it was 1.38 fold enrichment (6-mer frequency, TF over GST control); in [17], 1.23 fold enrichment (6-mer frequency, TF over GST control); in assay [18], 1.21 fold enrichment (6-mer frequency, TF over GST control).
